The source of these data is ChEMBL document CHEMBL1961873, “Compounds: GSK PKIS; Assays: Nanosyn kinase panel” (2012).

The target in test [1] is Serine/threonine-protein kinase MRCK alpha (Homo sapiens) (UniProt Q5VT25). The following applies: at 0.1 µM.
The target is the same in test [2]. The following applies: at 1 µM.
The target of test [3] is Serine/threonine-protein kinase MRCK beta (Homo sapiens) (UniProt Q9Y5S2). The settings on record: at 0.1 µM.
The target is the same in test [4]. The following applies: at 1 µM.
Test [5] has as its target Ribosomal protein S6 kinase alpha-5 (Homo sapiens) (UniProt O75582). The following applies: at 0.1 µM.
Test [6] shares this target. The settings on record: at 1 µM.
Test [7] deals with Ribosomal protein S6 kinase alpha-4 (Homo sapiens) (UniProt O75676). The settings on record: at 0.1 µM.
The target is the same in test [8]. The settings on record: at 1 µM.
The target in test [9] is Ribosomal protein S6 kinase beta-1 (Homo sapiens) (UniProt P23443). The settings on record: at 0.1 µM.
Ribosomal protein S6 kinase beta-1 (Homo sapiens), sequence (P23443 whole entry, looked up): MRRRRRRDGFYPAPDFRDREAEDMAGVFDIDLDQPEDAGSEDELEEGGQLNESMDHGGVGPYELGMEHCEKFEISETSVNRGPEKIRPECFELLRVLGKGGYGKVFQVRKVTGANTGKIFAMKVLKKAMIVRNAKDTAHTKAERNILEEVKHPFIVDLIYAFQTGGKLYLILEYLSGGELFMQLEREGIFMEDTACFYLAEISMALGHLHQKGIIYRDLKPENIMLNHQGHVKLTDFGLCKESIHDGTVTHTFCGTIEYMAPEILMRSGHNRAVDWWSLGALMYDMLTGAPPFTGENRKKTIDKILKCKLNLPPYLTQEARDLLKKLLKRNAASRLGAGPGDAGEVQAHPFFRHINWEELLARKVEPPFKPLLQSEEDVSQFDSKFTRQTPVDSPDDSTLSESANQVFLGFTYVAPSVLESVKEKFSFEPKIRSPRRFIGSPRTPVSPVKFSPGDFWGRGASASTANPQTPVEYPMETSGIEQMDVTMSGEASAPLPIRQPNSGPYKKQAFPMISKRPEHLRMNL
Test [10] has the same target. The following applies: at 1 µM.
Test [11] concerns the target T1, 3-phosphoinositide-dependent protein kinase 1 (Homo sapiens) (UniProt O15530).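 Also: values are mean inhibition of PDK1.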
T1 sequence (whole entry): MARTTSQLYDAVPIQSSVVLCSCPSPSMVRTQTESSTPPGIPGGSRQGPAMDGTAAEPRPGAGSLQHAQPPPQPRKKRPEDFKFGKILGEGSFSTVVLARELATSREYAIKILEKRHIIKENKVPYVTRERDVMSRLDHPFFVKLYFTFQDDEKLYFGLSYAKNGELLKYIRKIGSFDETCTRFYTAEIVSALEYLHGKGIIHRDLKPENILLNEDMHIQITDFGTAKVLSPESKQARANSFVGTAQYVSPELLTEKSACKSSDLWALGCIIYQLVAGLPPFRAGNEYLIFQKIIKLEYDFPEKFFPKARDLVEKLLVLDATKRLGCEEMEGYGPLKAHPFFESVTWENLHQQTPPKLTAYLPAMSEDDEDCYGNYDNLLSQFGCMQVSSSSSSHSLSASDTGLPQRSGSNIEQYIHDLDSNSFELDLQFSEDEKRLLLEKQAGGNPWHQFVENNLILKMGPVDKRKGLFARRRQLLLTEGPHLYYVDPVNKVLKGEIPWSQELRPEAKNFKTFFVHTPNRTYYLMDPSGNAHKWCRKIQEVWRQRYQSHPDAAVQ
The following applies: at 0.1 µM.

For test [12], the target named is cAMP-dependent protein kinase catalytic subunit alpha (Homo sapiens) (UniProt P17612). The following applies: at 0.1 µM.
Test [13] has the same target. The settings on record: at 1 µM.
In test [14] the target is Protein kinase C alpha type (Homo sapiens) (UniProt P17252). The settings on record: at 0.1 µM.
Test [15] has the same target. The settings on record: at 1 µM.
Test [16] addresses Protein kinase C beta type (Homo sapiens) (UniProt P05771). The following applies: at 0.1 µM.
The target is the same in test [17]. The settings on record: at 1 µM.
The target in test [18] is Protein kinase C eta type (Homo sapiens) (UniProt P24723). The settings on record: at 0.1 µM.
For test [19] the target is unchanged. The following applies: at 1 µM.
Test [20] has as its target Protein kinase C gamma type (Homo sapiens) (UniProt P05129). The settings on record: at 0.1 µM.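 Also: values are mean percent inhibition of PKC gamma.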

Serine/threonine-protein kinase MRCK beta (Homo sapiens), sequence (Q9Y5S2 whole entry): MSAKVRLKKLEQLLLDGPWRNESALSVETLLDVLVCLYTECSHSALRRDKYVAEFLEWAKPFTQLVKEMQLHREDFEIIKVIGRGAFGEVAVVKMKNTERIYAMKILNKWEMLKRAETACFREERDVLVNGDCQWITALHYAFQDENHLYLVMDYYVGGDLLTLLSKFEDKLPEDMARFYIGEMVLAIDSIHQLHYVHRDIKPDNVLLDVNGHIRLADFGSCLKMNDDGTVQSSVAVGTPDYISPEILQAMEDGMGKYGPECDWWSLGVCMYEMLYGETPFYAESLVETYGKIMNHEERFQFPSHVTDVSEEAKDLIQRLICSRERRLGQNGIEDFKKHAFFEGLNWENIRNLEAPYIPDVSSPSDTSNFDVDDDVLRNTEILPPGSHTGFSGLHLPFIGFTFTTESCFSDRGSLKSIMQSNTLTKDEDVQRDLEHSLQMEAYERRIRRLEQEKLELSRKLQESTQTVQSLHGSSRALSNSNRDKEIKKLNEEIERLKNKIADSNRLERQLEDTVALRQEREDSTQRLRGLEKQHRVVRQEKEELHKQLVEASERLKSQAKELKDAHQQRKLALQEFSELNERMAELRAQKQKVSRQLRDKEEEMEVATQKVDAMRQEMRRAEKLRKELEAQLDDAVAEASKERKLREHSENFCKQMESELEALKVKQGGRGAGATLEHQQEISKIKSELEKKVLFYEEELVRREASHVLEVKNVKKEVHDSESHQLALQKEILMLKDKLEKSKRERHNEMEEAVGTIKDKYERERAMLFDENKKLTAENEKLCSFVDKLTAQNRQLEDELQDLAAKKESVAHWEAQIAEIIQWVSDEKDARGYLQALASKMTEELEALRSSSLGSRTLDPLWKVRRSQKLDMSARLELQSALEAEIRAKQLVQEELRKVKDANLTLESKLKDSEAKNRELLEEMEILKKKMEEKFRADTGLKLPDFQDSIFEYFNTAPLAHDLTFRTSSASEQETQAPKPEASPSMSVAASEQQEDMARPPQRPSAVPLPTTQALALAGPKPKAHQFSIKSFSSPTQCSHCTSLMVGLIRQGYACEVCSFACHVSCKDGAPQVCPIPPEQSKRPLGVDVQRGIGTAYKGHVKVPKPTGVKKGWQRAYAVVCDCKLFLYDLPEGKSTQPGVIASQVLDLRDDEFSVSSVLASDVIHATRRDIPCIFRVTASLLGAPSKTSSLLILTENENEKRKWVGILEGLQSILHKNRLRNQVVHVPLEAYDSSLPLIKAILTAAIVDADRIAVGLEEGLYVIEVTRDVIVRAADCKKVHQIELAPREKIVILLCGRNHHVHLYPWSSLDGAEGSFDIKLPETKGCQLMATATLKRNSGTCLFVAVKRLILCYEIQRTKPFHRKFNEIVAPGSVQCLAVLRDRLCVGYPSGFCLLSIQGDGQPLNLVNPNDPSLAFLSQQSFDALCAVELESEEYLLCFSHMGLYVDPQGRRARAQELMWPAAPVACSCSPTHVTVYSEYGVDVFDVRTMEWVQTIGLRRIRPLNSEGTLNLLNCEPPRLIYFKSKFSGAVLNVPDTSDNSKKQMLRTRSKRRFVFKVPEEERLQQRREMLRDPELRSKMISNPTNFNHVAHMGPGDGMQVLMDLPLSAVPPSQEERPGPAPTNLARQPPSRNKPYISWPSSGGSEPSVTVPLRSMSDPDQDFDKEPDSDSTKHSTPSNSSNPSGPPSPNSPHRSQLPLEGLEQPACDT
Protein kinase C beta type (Homo sapiens), sequence (P05771 2-671 limits assumed): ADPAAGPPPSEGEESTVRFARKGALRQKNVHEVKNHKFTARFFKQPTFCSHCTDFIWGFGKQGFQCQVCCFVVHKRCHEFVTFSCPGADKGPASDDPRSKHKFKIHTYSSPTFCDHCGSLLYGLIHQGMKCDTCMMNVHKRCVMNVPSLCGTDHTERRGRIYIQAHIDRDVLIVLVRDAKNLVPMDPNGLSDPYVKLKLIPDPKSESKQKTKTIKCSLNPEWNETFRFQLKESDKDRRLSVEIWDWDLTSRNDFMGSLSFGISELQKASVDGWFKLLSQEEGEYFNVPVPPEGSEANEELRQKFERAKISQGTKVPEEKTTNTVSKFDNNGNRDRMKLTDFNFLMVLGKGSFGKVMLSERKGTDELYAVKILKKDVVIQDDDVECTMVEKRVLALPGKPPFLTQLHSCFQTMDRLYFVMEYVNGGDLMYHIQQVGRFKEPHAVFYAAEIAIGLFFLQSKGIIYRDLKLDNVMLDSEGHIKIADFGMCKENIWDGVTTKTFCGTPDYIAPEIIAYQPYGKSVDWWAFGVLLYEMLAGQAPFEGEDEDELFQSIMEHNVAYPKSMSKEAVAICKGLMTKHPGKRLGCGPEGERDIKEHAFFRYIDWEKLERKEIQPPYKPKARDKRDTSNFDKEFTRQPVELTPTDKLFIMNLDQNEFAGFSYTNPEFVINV
Ribosomal protein S6 kinase alpha-5 (Homo sapiens), sequence (O75582 whole entry, looked up): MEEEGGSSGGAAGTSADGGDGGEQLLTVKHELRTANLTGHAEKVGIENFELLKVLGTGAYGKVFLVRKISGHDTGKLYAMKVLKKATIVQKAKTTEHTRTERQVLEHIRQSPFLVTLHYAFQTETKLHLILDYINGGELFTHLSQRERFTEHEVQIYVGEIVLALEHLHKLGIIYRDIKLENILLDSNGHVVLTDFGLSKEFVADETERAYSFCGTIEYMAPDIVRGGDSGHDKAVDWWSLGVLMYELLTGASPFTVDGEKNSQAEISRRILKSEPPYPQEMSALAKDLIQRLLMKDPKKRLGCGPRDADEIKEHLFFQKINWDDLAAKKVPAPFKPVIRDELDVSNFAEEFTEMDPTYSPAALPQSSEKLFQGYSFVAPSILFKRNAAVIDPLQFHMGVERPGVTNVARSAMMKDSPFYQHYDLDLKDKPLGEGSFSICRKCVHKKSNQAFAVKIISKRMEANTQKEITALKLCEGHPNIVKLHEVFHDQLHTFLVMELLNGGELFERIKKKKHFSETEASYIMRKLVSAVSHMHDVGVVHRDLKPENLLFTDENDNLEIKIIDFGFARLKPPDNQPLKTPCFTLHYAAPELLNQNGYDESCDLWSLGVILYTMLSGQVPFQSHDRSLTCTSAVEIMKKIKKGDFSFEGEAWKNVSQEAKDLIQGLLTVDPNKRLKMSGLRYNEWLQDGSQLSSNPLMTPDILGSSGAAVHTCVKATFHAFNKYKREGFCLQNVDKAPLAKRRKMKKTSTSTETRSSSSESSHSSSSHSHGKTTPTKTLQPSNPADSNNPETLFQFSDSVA

The term inhibition denotes the drop in the measured response relative to a control, in per cent. As to `CC1=C(C(=O)Nc2ccc3[nH]ncc3c2)C(c2ccc(F)cc2)NC(=O)N1` (stereo not given), the inhibition in [1] was determined as 2.04%; in test [2], 12.4%; in [3], 5.57%; in test [4] it was 29.9%; in test [5], 8.51%; in [6], 34.2%. Also, the inhibition was determined as 3.34% in [7]; 16.7% in [8]; 1.64% in test [9]; 13.8% in test [10]; 0.63% in test [11]; 3.81% in test [12]. Moreover, the inhibition in [13] is 30.4%; in test [14] it was 0.69%; in test [15], 0.39%; in test [16], -0.65%; in test [17], 1.36%; in [18], 3.55%. Besides, the inhibition is 10.8% in test [19] and 0.38% in [20].
For the molecule `O=C1Nc2ccc(C(=O)c3ccco3)cc2C1=Cc1cc(Cl)c(O)c(Cl)c1`, the inhibition was -0.25% in [1]; 1.33% in [2]; -0.3% in test [3]; 1.6% in test [4]; 2.41% in test [5]; 5.05% in test [6]. Moreover, the inhibition turned out to be 0.41% in test [7]; 4.81% in [8]; 0.47% in [9]; 3.14% in [10]; 3.22% in test [11]; 1.97% in test [12]. In addition, the inhibition in test [13] is 4.78%; in [14] it was 1.38%; in test [15] it was 3.32%; in test [16] it was -0.57%; in test [17], 1.37%; in test [18], 4.29%. Moreover, the inhibition in test [19] was 7.64%; in [20], 1.31%.
On to `Cc1nnc(-c2ccc(C)c(-c3ccc(C(=O)Nc4cccc(C#N)c4)cc3)c2)o1`, for which the inhibition was 0.21% in test [1]; 2.76% in test [2]; -0.92% in test [3]; -0.91% in [4]; 1.21% in test [5]; 1.62% in test [6]. The inhibition in test [7] came to 0.19%; in test [8], 2.28%; in test [9], 1.45%; in test [10] it was 1.91%; in test [11], 0.99%; in test [12] it was 2.18%. The inhibition in test [13] was 1.76%; in test [14], 0.5%; in test [15], 0.89%; in test [16] it was -0.92%; in test [17] it was 2.05%; in test [18], 0.8%. Further, the inhibition is 3.76% in test [19] and 1.49% in [20].
On to `Cn1cc(C=C2C(=O)Nc3cccnc32)c2ccccc21`, for which the inhibition in test [1] was 0.96%; in test [2], 0.55%; in [3] it was 1.17%; in test [4], 0.99%; in test [5], 2.12%; in [6], 3.29%. Besides, the inhibition in [7] came out at 2.56%; in test [8] it was 10.1%; in test [9], 1.61%; in test [10], 3.78%; in test [11], 0.63%; in test [12] it was 0.99%. For the same molecule, the inhibition in [13] was 1.46%; in test [14], 1%; in test [15], 1.29%; in [16], -0.06%; in test [17] it was -1.44%; in test [18] it was 2.86%. Further, the values for the inhibition in test [19] and in test [20] were -0.57% and -1.77%, respectively.
For the molecule `COC(=O)Nc1nc2cc(Oc3ccc(NC(=O)Nc4cccc(C(=O)O)c4)cc3)ccc2[nH]1`, the inhibition in test [1] was 1.42%; in test [2], 1.5%; in [3], -0.52%; in test [4], -1.21%; in [5], -0.25%; in test [6] it was 1.28%. Also, the inhibition in test [7] was 1.24%; in [8] it was 2.84%; in test [9], 0.88%; in test [10] it was 0.91%; in test [11], 2.53%; in [12], -3.91%. For the same molecule, the inhibition in test [13] was 0.18%; in test [14], -3.01%; in test [15], -3.65%; in [16] it was 0.02%; in [17], 1.6%; in [18] it was -0.35%. Also, the inhibition worked out at 3.15% in test [19] and 2.38% in test [20].
Consider `NC(=O)c1ccc(-c2nc(-c3ccccn3)c(-c3ccc4c(c3)OCO4)[nH]2)cc1`, for which the inhibition was 0.14% in test [1]; 2.49% in test [2]; 1.08% in test [3]; 0.59% in test [4]; 1.5% in test [5]; 1.56% in [6]. Also, the inhibition in [7] was found to be 2.14%; in test [8], 4.23%; in test [9], 1.26%; in test [10] it was 2.46%; in [11] it was 2.65%; in test [12] it was 1%. For the same molecule, the inhibition was 2.8% in test [13]; 1.23% in test [14]; 3.42% in test [15]; -0.16% in [16]; 2.78% in [17]; -0.32% in test [18]. For the same molecule, the inhibition was -0.29% in [19] and -0.15% in test [20].
As to `CC(=O)Nc1cccc(C#Cc2cncnc2Nc2ccc(OCc3cccc(F)c3)c(Cl)c2)n1`, the inhibition in test [1] amounted to 2.04%; in [2], 4.47%; in test [3] it was 0.72%; in test [4] it was 3.16%; in [5] it was 8.63%; in [6] it was 10.1%. In addition, the inhibition is 2.79% in [7]; 4.81% in [8]; 0.05% in test [9]; 0.93% in [10]; -0.76% in [11]; 2.4% in [12]. The inhibition is 4.87% in test [13]; 1.1% in test [14]; 0.59% in test [15]; 5.03% in test [16]; 8.84% in [17]; 0.65% in test [18]. Further, the inhibition in test [19] came to 3.65%; in [20], 2.74%.
